The values below come from PubChem BioAssay (NCATS).

Molecules are shown by their SMILES. Inconclusive results are not listed. A call without a number means that no potency is given here. Calls of active or inactive are those of the source. Calls follow the shape of the dose curve; as a rule, active = well fitted inhibition curve with a large enough effect; inconclusive = small, poorly fitted or top-dose-only effect; inactive = flat fitted curve, though single readings scatter. Where a SMILES comes first, the peptide text is derived from it.

Calcium and integrin-binding protein 1 (Homo sapiens), sequence (Q99828 whole entry, looked up): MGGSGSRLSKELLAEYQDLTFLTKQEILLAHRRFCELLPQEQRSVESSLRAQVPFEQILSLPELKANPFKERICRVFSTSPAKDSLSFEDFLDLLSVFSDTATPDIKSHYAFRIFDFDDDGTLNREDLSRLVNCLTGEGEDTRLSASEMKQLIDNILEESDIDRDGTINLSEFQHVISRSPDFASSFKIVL

The experiment concerns the target Calcium and integrin-binding protein 1 (Homo sapiens) (UniProt Q99828). The experiment can be described thus: Primary qHTS for Identification of Calcium Integrin Binding Protein 1 (CIB1) Competitor (AID 1508620). Also: top concentration of the series differs between compounds. The settings on record: CIB1-GST / FITC-alphaIIb peptide fluorescence polarization; series mostly up to 57.7 µM. In a few lines:
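Fluorescence polarization competition: GST-tagged CIB1 (1 uM final) preincubated with compound 15 min at room temperature, then FITC-labelled alphaIIb peptide (100 nM final) added. After 15 min at room temperature, polarization read at Ex 480/Em 540.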
Turning to `COC1CC(OC2CCC3(C)C(=CCC4C3CCC3(C)C(C(C)O)CCC43O)C2)OC(C)C1OC1OC(C)C(OC2OC(COC3OC(COC4OC(CO)C(O)C(O)C4O)C(O)C(O)C3O)C(O)C(O)C2O)C(OC)C1O` (centres undefined), the Potency entry is “inactive”. As for `C[C@@H](OC(=O)/C=C/c1ccc(O)cc1)C1=C[C@]2(C=C[C@@H]3C(C(=O)O)=CO[C@@H](O[C@@H]4O[C@H](CO[C@@H]5O[C@H](CO)[C@@H](O)[C@H](O)[C@H]5O)[C@@H](O)[C@H](O)[C@H]4O)[C@@H]32)OC1=O`, the entry is “inactive”; as for `COC(=O)[C@]12C(=O)C(C)=C(O)[C@@]1(C)C(C)=CC1[C@@]34CC[C@@H](OC(C)=O)C(C)(C)C3[C@H](C[C@]12C)OC4=O` (some centres undefined), “inactive”.

On to `CC(=O)O[C@@H]1C[C@@]23C[C@@]24CC[C@H](OC2OC[C@@H](O)[C@H](O)[C@H]2O)C(C)(C)[C@@H]4CC[C@H]3[C@]2(C)CC3OC4(C[C@@H](C)C3[C@@]12C)OCC1(C)OC14` (some centres undefined), for which the Potency result is “inactive”.

As to `CCC(C)/C=C(C)/C=C/C1=CC2=C(Cl)C(=O)C(C)(OC(C)=O)C(=O)C2=CN1C1CCCCN(C(CCC(N)=O)C(=O)O)C1=O` (centres undefined), the Potency entry was “inactive”. As for `CCOc1c2c(c(OCC)c3ccccc13)C(=O)N(c1ccc(CC(=O)NS(=O)(=O)c3ccccc3)cc1)C2`, the Potency result was “inactive”. The value for `O=C(/C=C/c1ccc(O)cc1)OCC1=CC2OC(=O)C3=CO[C@@H](O[C@@H]4O[C@H](CO)[C@@H](O)[C@H](O)[C@H]4O)[C@H]1[C@@H]32` (some centres undefined) was “inactive”; that for `O=C(O[C@H]1[C@@H]2C[C@@H]3OC[C@@](O)([C@H]2[C@H](O[C@@H]2O[C@H](CO)[C@@H](O)[C@H](O)[C@H]2O)O3)[C@@H]1O)c1ccccc1` was “inactive”.

With `COC1=CC(=O)O[C@@H](/C=C/c2ccccc2)[C@@H]1O`, the Potency result was “inactive”. Turning to `C[C@@]12C[C@]3(O)O[C@H](O1)[C@]1(COC(=O)c4ccccc4)[C@H]3C[C@@]12O[C@@H]1O[C@H](COC(=O)c2ccccc2)[C@@H](O)[C@H](O)[C@H]1O`, the Potency entry was “inactive”. As to `C/C=C(\C)C(=O)O[C@H]1[C@H](O)[C@]2(COC(C)=O)[C@H](O)C[C@]3(C)C(=CCC4[C@@]5(C)CC[C@H](O[C@@H]6O[C@H](C(=O)O)[C@@H](O[C@@H]7O[C@H](CO)[C@@H](O)[C@H](O)[C@H]7O)[C@H](O)[C@H]6O[C@@H]6O[C@H](CO)[C@@H](O)[C@H](O)[C@H]6O)[C@](C)(CO)C5CC[C@]43C)[C@@H]2CC1(C)C` (some centres undefined), the Potency entry was “inactive”. As for `CCCCCCc1cccc(NC(=O)[C@H](N)CCP(=O)(O)O)c1`, the entry is “inactive”. The value for `COc1cc(-c2cccc(O)c2)cc2c1OCO2` was “inactive”. Regarding `C=C1[C@H]2CC[C@]3(O)[C@@](CC[C@@H]4[C@](C)(C(=O)O)CCC[C@]43C)(C2)[C@H]1OC(=O)/C(C)=C\C`, the Potency entry was “inactive”. Take `CC1CCC2(C)C(CC(O)C(O)C23CO3)C1(C)CCC1=CC(=O)OC1O` (centres undefined): the Potency result is “inactive”.

For `CC(C)=CCCC1(C)Oc2cc3c(c4c2C2C(O4)C(C)(O)CCC21)CN(C(CCC(=O)O)C(=O)O)C3=O` (centres undefined), the Potency entry is “inactive”. As for `CC1NC(=O)C(Cc2c[nH]c3ccccc23)NC1=O` (centres undefined), the entry is “inactive”; as for `CC1(C)CC(=O)N(CCCCN2CCN(c3ncccn3)CC2)C(=O)C1`, “inactive”. As for `CCCCNC(=O)[C@@H]1Cc2ccccc2N1C(=O)[C@@H](N)CC`, the entry is “inactive”. As for `CN[C@@H]1[C@@H](O)[C@@H](O[C@@H]2[C@@H](O)[C@H](O[C@H]3O[C@H](CN)[C@@H](O)[C@H](O)[C@H]3O)[C@@H](N)C[C@H]2NC(=O)[C@@H](O)CN)OC[C@]1(C)O`, the entry is “inactive”. On to `COC(=O)C1C(CC(C)=O)C=CC(O)C12Oc1cc(C)cc(O)c1C2=O` (centres undefined), for which the Potency result was “inactive”.

For the molecule `C=C1CC[C@@H]2[C@](C)(CO[C@@H]3O[C@H](CO)[C@@H](O)[C@H](O)[C@H]3O)CCC[C@@]2(C)[C@@H]1CCC1=CCOC1=O`, the Potency result is “inactive”. As for `C/C=C1/[C@H](O[C@@H]2O[C@H](CO)[C@@H](O)[C@H](O)[C@H]2O)OC=C(C(=O)OC)[C@H]1CC(=O)O[C@@H]1O[C@H](CO)[C@@H](O)[C@H](O)[C@H]1O`, the entry is “inactive”; as for `CC1NC(=O)CNC(=O)C(C(C)C)NC(=O)C2CCCN2C(=O)C(C(C)C)NC(=O)C(Cc2c[nH]c3ccccc23)NC1=O` (centres undefined) (cyclo(GAWVPV); configuration not given here), “inactive”; as for `CC1=CC[C@]2(C(=O)O[C@@H]3O[C@H](CO[C@@H]4O[C@H](CO)[C@@H](O[C@@H]5O[C@@H](C)[C@H](O)[C@@H](O)[C@H]5O)[C@H](O)[C@H]4O)[C@@H](O)[C@H](O)[C@H]3O)CC[C@]3(C)C(CCC4[C@@]5(C)C[C@@H](O)[C@H](O)[C@@](C)(CO)C5CC[C@]43C)C2C1C` (some centres undefined), “inactive”. As for `CCC(C)C(=O)O[C@@H]1[C@@H](O)[C@@H](O[C@H]2O[C@H](CO)[C@@H](O)[C@H](O)[C@H]2O)O[C@H](CO)[C@H]1O` (some centres undefined), the entry is “inactive”; as for `CCC[C@@H]1C[C@@H](C(=O)N[C@@H]([C@H]2O[C@H](SC)[C@H](OP(=O)(O)O)[C@@H](O)[C@H]2O)[C@H](C)Cl)N(C)C1`, “inactive”; as for `CC(C)C(C#N)O[C@@H]1O[C@H](CO[C@@H]2OC[C@](O)(CO)[C@H]2O)[C@@H](O)[C@H](O)[C@H]1O` (some centres undefined), “inactive”. The value for `COc1c(C)c(OCC=C(C)C)cc2c1C(=O)NC2=O` was “inactive”; that for `C=C1CC2(C(=O)O)CC1CCC2C1(C)CCCC2(C)C(=O)OC(O)C21` (centres undefined) was “inactive”; that for `COc1ccc2c(c1)OC[C@]1(O)c3cc4c(cc3O[C@H]21)OCO4` was “inactive”. On to `O=C(CCO[C@@H]1O[C@H](CO)[C@@H](O)[C@H](O)[C@H]1O)c1ccc(O)cc1`, for which the Potency entry was “inactive”. The value for `COc1ccccc1-n1c(SCC(=O)Nc2nc3ccc(C)cc3s2)nc2c(c1=O)SCC2` was “inactive”; that for `CC(=O)OC1C(O)CC(O[C@@H]2O[C@H](CO)[C@@H](O)[C@H](O)[C@H]2O)C2CCC3C(=O)OC(c4ccoc4)CC3(C)C21` (some centres undefined) was “inactive”. As for `CC1CCCC2OC2C(=O)c2c(O)cc(O)cc2CC(=O)O1` (centres undefined), the entry is “inactive”; as for `C/C(=C/CO)CC[C@@H]1[C@@]2(C)CCC[C@](C)(C(=O)O)C2CC[C@@]1(C)O` (some centres undefined), “inactive”; as for `COC(=O)c1cc(CN2CCN(C(=N)N)CC2)cc(C(=O)N2CCN(C(=O)c3ccc(C(=N)N)cc3)CC2)c1`, “inactive”. The value for `O=C(O)Cc1nn(Cc2nc3cc(C(F)(F)F)ccc3s2)c(=O)c2nccnc12` was “inactive”; that for `CO[C@@]12CC3[C@@H]([C@@H](O)[C@@H](OC(C)=O)C4[C@](C)(COC(C)=O)CCC[C@]34C)[C@@H](C)C1=CC(=O)O2` (some centres undefined) was “inactive”.
